PubChem BioAssay (NCI)
Compounds without any hit were thinned out: in the full panel of roughly 83,000, 20% have a hit.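 Cells were grown in 96-well plates and exposed to the test compound at a single concentration for 48 hours; results are reported as percent growth, with values below 10 considered active.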 Unmarked numbers belong to inactive results. The source made the active and inactive calls.

How the values were obtained:
Experiment in all cases: NCI-60 one-dose screen, 48 h (100 = growth as untreated, 0 = no growth, -100 = all killed)
Conditions in all cases: 10 µM unless noted
HCT-15 colon = tested on: HCT-15 colon
HT29 colon = tested on: HT29 colon
SNB-75 CNS = tested on: SNB-75 CNS
SNB-19 CNS = tested on: SNB-19 CNS
U251 CNS = tested on: U251 CNS
PC-3 prostate = tested on: PC-3 prostate
SK-MEL-5 melanoma = tested on: SK-MEL-5 melanoma
UACC-62 melanoma = tested on: UACC-62 melanoma
LOX IMVI melanoma = tested on: LOX IMVI melanoma
SK-MEL-28 melanoma = tested on: SK-MEL-28 melanoma
SK-MEL-2 melanoma = tested on: SK-MEL-2 melanoma
EKVX NSCLC = tested on: EKVX NSCLC
SN12C renal = tested on: SN12C renal
TK-10 renal = tested on: TK-10 renal
ACHN renal = tested on: ACHN renal
CAKI-1 renal = tested on: CAKI-1 renal
A498 renal = tested on: A498 renal
CCRF-CEM leukemia = tested on: CCRF-CEM leukemia
MOLT-4 leukemia = tested on: MOLT-4 leukemia
UO-31 renal = tested on: UO-31 renal

Row | SMILES | growth (HCT-15 colon) | growth (HT29 colon) | growth (SNB-75 CNS) | growth (SNB-19 CNS) | growth (U251 CNS) | growth (PC-3 prostate) | growth (SK-MEL-5 melanoma) | growth (UACC-62 melanoma) | growth (LOX IMVI melanoma) | growth (SK-MEL-28 melanoma) | growth (SK-MEL-2 melanoma) | growth (EKVX NSCLC) | growth (SN12C renal) | growth (TK-10 renal) | growth (ACHN renal) | growth (CAKI-1 renal) | growth (A498 renal) | growth (CCRF-CEM leukemia) | growth (MOLT-4 leukemia) | growth (UO-31 renal) [%]
1 | CC(=O)Oc1ccccc1C(=O)N=C1[Se]CCCN1C(=O)c1ccccc1OC(C)=O | 21.5% | 95.5% | -28.9% (active) | -55.1% (active) | 23.4% | 19.6% | 74.8% | 73.6% | -64.1% (active) | 18.5% | 91.4% | 75.7% | -15.2% (active) | 6.56% (active) | 20.8% | 52.5% | 68.6% | 22.1% | 9.25% (active) | 
2 | CC(=O)OC[C@H]1OC(Sc2sc(C(=O)c3ccc(C)cc3)c(N)c2-c2nc3ccccc3s2)[C@H](OC(C)=O)[C@@H](OC(C)=O)[C@@H]1OC(C)=O (stereo partly drawn) | 59.5% | 69% | 25.4% | 74.4% | 59.5% | 63.2% | 45.5% | 55.8% | 54.5% | 76.4% | 93.6% | 75% | 41.9% | 99.3% | 23.1% | 53.7% | 98.9% | 60.5% | 80% | 
3 | CCc1ccc2nc(NC(=O)Cc3csc(NC(=O)c4ccco4)n3)sc2c1 | 95.5% | 86.5% | 47.1% | 64.4% | 67.3% | 66.1% | 81.6% | 65.9% | 85.7% | 90.9% | 67.9% |  | 79.4% | 82% | 57.2% | 60.1% | 83.9% | 87.2% | 39.9% | 60.5
4 | Cc1nc2ccccc2c(/C=C/c2ccccc2)c1C(=O)/C=C/c1ccc(C(F)(F)F)cc1 | -19.9% (active) | 5.76% (active) | -5.13% (active) | -64.9% (active) | -62.1% (active) | -28% (active) | -78.9% (active) | -51.6% (active) | -87.4% (active) | -67% (active) | -22.5% (active) | -28.8% (active) | -61.5% (active) | -51.2% (active) | -98.4% (active) | -76.6% (active) | -59.4% (active) | 9.14% (active) | 4.69% (active) | 
5 | Cc1ccc(C(=O)NCCNc2nccc(-c3c(-c4cccc(F)c4)nc4sccn34)n2)cc1 | 38.9% | 35.9% | -1.5% (active) | 69.5% | 62% | 56.2% | 37.6% | 23.7% | 39.4% | 65% | 70.7% | 38.5% | 47.3% | 75.6% | 29.5% | 40.1% | 32.8% | 49.4% | 56.5% | 
6 | COc1cccc2c(=O)c3c(sc12)c(NCCCN)nc1ccccc13 | 28.9% | -29.3% (active) | 58.2% | 51% | 39.5% | 55.9% | 85.9% | 88.3% | -81.7% (active) | 91.4% | 103% |  | 48.4% | 65.6% | 29.4% | 27.5% | 25.2% | 14.7% | 8.43% (active) | 27.7
7 | COc1ccc(C2C(C#N)=C(N)Oc3c2sc2c(C)cccc32)cc1 (stereo not drawn) | 9.6% (active) | 6.72% (active) | -4.52% (active) | 26.3% | 25.4% | 11.3% | 29% | 19.3% | 17.2% | 57.1% | 48.2% |  | 23.9% | 63.8% | 28.3% | 3.44% (active) | -5.44% (active) | 8% (active) | 12.9% | 33.9
